Only some compounds are listed: those with a hit (about 1.6% of all), similar ones and a draw of the others.
MOR-DOR inv ag-1: inverse agonists of human mu-delta opioid receptor heterodimerization; 340,000 compounds, 0.21% hits; inhibition, % at 9.3 µM; P35372+P41143; cell-based MOR-DOR heterodimer luminescence, inverse agonism; in the data active = inhibition above about 22%, passing the limit was not always enough;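 note: 0% = cells with DMSO and 100% = wells without cells with DMSO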
HTR5A ag ctr: HTR5A agonism, opioid heterodimer counter-screen. HTR5A agonist assay, luminescence, cell-based. P47898. 340,000 compounds, 0.61% hits. activation, % at 9.3 µM. AID 504692; in the data active = activation mostly above about 9.5%, no sharp cut-off; inactive = mostly below about 7.6%;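 note: 0% = cells with vehicle only and 100% = reference agonist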
Target sequence (P47898 whole entry, looked up): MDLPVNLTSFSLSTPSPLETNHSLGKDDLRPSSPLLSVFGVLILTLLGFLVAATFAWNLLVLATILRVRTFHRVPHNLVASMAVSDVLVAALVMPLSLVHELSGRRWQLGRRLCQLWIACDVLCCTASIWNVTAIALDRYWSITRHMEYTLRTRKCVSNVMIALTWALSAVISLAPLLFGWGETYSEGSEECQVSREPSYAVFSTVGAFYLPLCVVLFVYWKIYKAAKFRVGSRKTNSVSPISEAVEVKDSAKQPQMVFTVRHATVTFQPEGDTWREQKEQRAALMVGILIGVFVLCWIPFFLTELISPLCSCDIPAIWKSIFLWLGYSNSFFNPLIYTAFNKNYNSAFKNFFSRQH
MOR-DOR ag: OPRM1-OPRD1 heterodimerization agonism; P35372+P41143; cells, luminescence; activation, % at 9.3 µM; 340,000 compounds, 0.3% hits; in the data active = activation above about 18%;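 note: 0% = vehicle-treated cells and 100% = reference agonist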
HTR5A inv ctr: HTR5A inverse agonism, opioid heterodimer counter-screen. P47898. HTR5A cell line, luminescence. inhibition, % at 9.3 µM. 340,000 compounds, 0.083% hits. AID 504634; in the data active = inhibition mostly above about 23%, no sharp cut-off; inactive = mostly below about 18%;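 note: 0% = cells with DMSO and 100% = no-cell wells with DMSO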
m5-HT2A agonist: agonists of mouse serotonin 5-HT2A receptor (HTR2A). activation, % at 7.6 µM. CHO-K1 mHTR2A beta-arrestin complementation, luminescence; percent of 30 µM serotonin response. P35363. 360,000 compounds, 0.66% hits;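 active = activation above a run cutoff, the mean activation of all tested compounds plus 3 SD, cut at about 14% in these data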;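 note: 0% = plate median of compound wells and 100% = 30 µM serotonin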
MOR-DOR inv ag-2: opioid heterodimer inverse agonism, HTR5A counter-screen; shares compounds with HTR5A inv ctr; U2OS counter-screen cells, complementation luminescence; inhibition, % at 9.3 µM; 190 tested, under 10 active;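 note: 0% = cells with DMSO and 100% = wells without cells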
HTR5A inv conf: confirmation of human HTR5A inverse agonists. shares compounds with HTR5A inv ctr. HTR5A-expressing cells, inverse agonism, luminescence. inhibition, % at 9.3 µM. 190 tested, under 10 active;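 note: 0% = cells with DMSO and 100% = no cells with DMSO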
* marks the source's active call; other numbers are inactive results; i = inactive; / = no result shown. Unless noted, the rule behind the calls is not given here.

SMILES	MOR-DOR inv ag-1	HTR5A ag ctr	MOR-DOR ag	HTR5A inv ctr	m5-HT2A agonist	MOR-DOR inv ag-2	HTR5A inv conf
CCCn1c(=S)[nH]c2cc(OC)c(OC)cc2c1=O	5	-2	-1	-6	6	/	/
CC(C)Cn1c(N)c(S(=O)(=O)c2cccs2)c2nc3ccccc3nc21	17	-8	-3	38*	-8	-52	0
O=C(COC(=O)Cc1ccc(F)cc1)NCc1ccco1	2	1	0	34*	-2	-37	-15
CN(C)S(=O)(=O)c1ccc(Cl)c(C(=O)OCC(=O)NC(=O)NC2CCCC2)c1	-8	1	2	96*	-1	-16	14
Cc1ccc(/C=C/c2nnc(-c3cccs3)o2)cc1	-33	-6	5	13	1	/	/
O=S(=O)(NC1CCN(S(=O)(=O)c2ccc3c(c2)OCCO3)C1)c1c(F)cccc1F (stereo not drawn)	5	3	-1	-10	1	/	/
COc1ccc([C@H]2CC(=O)C=C(c3cccc(OC)c3)C2)cc1	13	7	-2	14	-1	/	/
O=C(CC12CCC(CC1)C2)NCc1ccc2c(c1)OCO2	-8	2	2	27*	-1	i	6
N#CCCN=C(NS(=O)(=O)c1ccccc1)c1ccccc1	1	-8	0	22*	-4	-13	-18
CCOC(=O)CCCCC1C(CCCC(=O)OCC)C=NN1C (stereo not drawn)	13	0	-2	-2	1	/	/
C=CCSc1nnc(CC(OC)OC)n1-c1ccccc1	-9	3	1	39*	-4	-11	-8
N#CC(C#N)=C(N)/C(C#N)=C/c1cc(O)c(O)c(O)c1	-4	-8	1	30*	6	20	1
CCN(CC)c1ccc(/C=N/Nc2ccccc2)c(O)c1	-1	0	0	45*	2	-108	-21
O=C(Nc1ccc(CN2CCOCC2)cc1)c1ccc2ccccc2c1	17	1	-3	-3	-7	/	/
COc1ccc(CCNC(=O)c2ccc3c(c2)OCCO3)cc1	6	0	-1	1	2	/	/
O=C(Cc1ccc(Cl)cc1)N1CCN(C(=O)c2ccco2)CC1	13	3	-2	19	-3	/	/
Cc1ccc(/C=C/c2nnc(-c3ccc(C)cc3)o2)cc1	-13	-18	2	42*	0	-42	-199
CCOC(=O)C1=C(C)NC(=S)NC1c1ccc(OCC(=O)N2CCCCCC2)cc1 (stereo not drawn)	-4	6	1	-4	0	/	/
COc1ccc2c(c1)CCCC21NC(=O)N(CC(N)=O)C1=O (stereo not drawn)	5	3	-1	8	-2	/	/
N#CCCN(/N=C/c1cccnc1)C1=NS(=O)(=O)c2ccccc21	11	0	-2	34*	-2	-302	5
O=C1N[C@@H](Cc2ccccc2)COC(=O)[C@H](Cc2ccc(F)cc2)CC/C=C/C[C@@H]1CC(=O)N(CCO)Cc1ccccc1	2	-2	0	37*	-7	-52	-8
COc1ccc(/C=C/C(=O)NC(=S)NNC(=O)c2cccs2)cc1	23	-7	-4	42*	-2	4	-18
COc1ccc(CC(=O)Nc2nc3ccccc3[nH]2)cc1	11	8	-2	-25	1	/	/
COCCCN1CC(=O)N2Cc3[nH]c4ccccc4c3C[C@H]2C1=O	12	0	-3	1	-2	/	/
CC(C)C(=O)NCCc1nc(-c2ccccc2Cl)no1	3	2	0	38*	-1	-19	0
SMILES	MOR-DOR inv ag-1	HTR5A ag ctr	MOR-DOR ag	HTR5A inv ctr	m5-HT2A agonist	MOR-DOR inv ag-2	HTR5A inv conf
CCCCSc1c(C)c2cc3c(cc2[nH]c1=O)OCO3	-51	-6	9	12	3	/	/
Cc1ccc(NC(=O)Cn2nnc(C(=O)NCc3cccs3)c2N)cc1	0	-4	0	-10	-1	/	/
CCOc1ccc(NC(=O)c2ccc(NC(=S)NC3CC3)cc2)cc1	5	-3	-1	7	1	/	/
OCC[C@@H]1C[C@H](O)[C@@H](O)[C@@]2(OCCCc3ccccc32)O1	0	-17	0	44*	8	-5	3
Cc1cccc(NC(=O)C2CC(=O)OC23CCCCC3)c1 (stereo not drawn)	12	1	-2	0	-3	/	/
CC(C)=CCC/C(C)=C/CNC(=O)C[C@H]1C[C@H](C(=O)N2CCCCC2)[C@@]2(CCc3ccccc3)c3[nH]c4ccc(Cl)cc4c3CCN2C1=O	20	1	-4	-2	-5	/	/
O=[N+]([O-])c1ccc2nc(NN=Cc3ccc(O)cc3)sc2c1	11	-7	-2	30*	-5	-25	0
Cc1cc(C)nc(N/N=C/c2cc(Br)ccc2O)n1	-11	-11	2	33*	-25	23	3
Cc1cc(N(CCO)CCO)ccc1N=Nc1cc(F)ccc1F	21	-10	-4	27*	-4	-6	12
COc1cccc(CNC(=O)Cc2ccc(S(=O)(=O)N3CCOCC3)s2)c1	-13	-15	2	38*	8	49*	-5
Cc1cc(C)cc(OCCNC(=O)CCc2ccccc2)c1	5	-1	-1	2	-5	/	/
O=C(O)c1cnn(-c2ccccc2)c1C(F)(F)F	7	-3	-1	12	2	/	/
CCSc1nc(C)cc(Oc2ccc(=O)n(C)n2)n1	3	-2	-1	89*	-1	-192	-13
CC(=O)c1ccc(OCc2ccccc2)c(C)c1O	-41	-10	7	28*	-7	-47	-1
Cc1cc(C)n2nc(C(=O)OCC(=O)Nc3ccc(C)c(S(=O)(=O)N4CCOCC4)c3)nc2n1	3	-7	-1	28*	0	-6	-19
O=C(NNc1ccc([N+](=O)[O-])cn1)Nc1ccc(N=Nc2ccccc2)cc1	-14	-9	3	36*	2	-45	18
Cc1ccc2c(C(=O)CN3CCN(C(=O)c4ccco4)CC3)c(C)[nH]c2c1	/	/	/	/	-5	/	/
CCOc1ccc(NC(=O)[C@H](Cc2ccccc2)NC(=O)C2CCNCC2)cc1	7	-5	-1	-9	-4	/	/
CSCCNC(=O)c1ccc(OC2CCN(CCc3ccccc3)CC2)cc1	-16	2	3	-9	-10	/	/
N#CCSc1nnc(-c2ccc3c(c2)OCO3)o1	10	-10	-2	25*	2	-4	1
COCCCNC(=O)CSc1nc2ccccc2c(=O)n1CCCN1CCCCC1	9	-1	-2	4	-12	/	/
CCOc1ccc(S(=O)(=O)n2ccc(C)n2)cc1	11	-7	-2	26*	11	22	-6
CC(C)NC(=S)N(CCc1ccncc1)C(C)C	11	5	-2	9	-2	/	/
